We go through six molecules from PubChem BioAssay (EPA / NIEHS).

Several values for one entry are separate records, joined by “and”; a condition that tells them apart may be missing. Equal entries are not always repeated. Inconclusive results are not listed. Some structures have more than one record in an assay (separate samples or runs), and their calls can disagree. Activity calls are given as the source filed them. The calls were made as follows, unless noted: active = hit-call score of the fitted dose curve at least 0.9, where 1 is the maximum; inactive = score below 0.9.

The target of assay [1] is Paired box protein Pax-6 (Homo sapiens) (UniProt P26367). The assay can be described thus: ATG_Pax6_CIS: Attagene CIS-FACTORIAL HepG2 Assay for human Paired Box 6 (PAX6) (AID 2282956). Conditions: HepG2 CIS-FACTORIAL PAX6 reporter transcription, RNA readout; actives raise or lower the signal. An outline of the steps: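 Multiplexed cis-reporter HepG2 system; 24 h treatment; reporter mRNA read by RT-PCR/CE fluorescence; bidirectional fit vs DMSO.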
Paired box protein Pax-6 (Homo sapiens), sequence (P26367 whole entry, looked up): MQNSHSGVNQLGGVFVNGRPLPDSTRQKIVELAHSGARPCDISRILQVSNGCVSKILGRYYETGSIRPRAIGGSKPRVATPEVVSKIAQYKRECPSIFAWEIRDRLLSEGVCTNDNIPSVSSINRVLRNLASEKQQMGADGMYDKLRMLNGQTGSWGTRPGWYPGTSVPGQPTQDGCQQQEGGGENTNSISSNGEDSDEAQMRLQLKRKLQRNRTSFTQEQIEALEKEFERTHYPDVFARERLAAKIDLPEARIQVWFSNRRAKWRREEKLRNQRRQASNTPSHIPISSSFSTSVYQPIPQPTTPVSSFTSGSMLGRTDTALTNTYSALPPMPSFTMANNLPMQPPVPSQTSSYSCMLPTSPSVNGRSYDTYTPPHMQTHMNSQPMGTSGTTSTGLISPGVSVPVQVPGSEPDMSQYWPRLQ

Assay [2] is described as follows: ATG_PXRE_CIS: Attagene CIS-FACTORIAL HepG2 Assay for human Pregnane X Receptor Element (PXRE) (AID 2282957). The conditions noted are these: HepG2 Attagene CIS-FACTORIAL PXRE reporter, mRNA; actives raise or lower the signal. An outline of the steps: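 HepG2 cells transiently transfected with cis-regulated multiple reporter transcription units; endogenous factor activity measured as reporter mRNA 24 h after dosing. RT-PCR, fluorescent primer extension, HpaI digestion, capillary electrophoresis; bidirectional fit versus DMSO baseline.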

Assay [3] is described as follows: ATG_PPRE_CIS: Attagene CIS-FACTORIAL HepG2 Assay for human Peroxisome Proliferator-activated Response Element (PPRE) (AID 2282958). The conditions noted are these: HepG2 PPRE cis-element reporter, Attagene transcription factor profiling; actives raise or lower the signal. An outline of the steps: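 In this cell-based multiplex, a PPRE cis element drives a reporter sequence in transiently transfected HepG2 cells. Following 24 h treatment, labeled cDNA amplicons are sized and quantified by capillary electrophoresis, with DMSO defining baseline.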

Assay [4] in a line: ATG_RORE_CIS: Attagene CIS-FACTORIAL HepG2 Assay for human RAR-related Orphan Receptor Element (RORE) (AID 2282959). The conditions noted are these: HepG2 Attagene cis-factorial RORE reporter, mRNA; actives raise or lower the signal. The procedure, abridged: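 Endogenous factor activity at a cis response element is read as reporter transcript levels in HepG2 cells, 24 h post-dose. Transcripts are quantified by RT-PCR with capillary electrophoresis, and data fitted in both directions against DMSO.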

Assay [5] is described as follows: ATG_Sox_CIS: Attagene CIS-FACTORIAL HepG2 Assay for human SRY-box transcription factor (SOX) (AID 2282960). The conditions noted are these: HepG2 Attagene cis-factorial SOX reporter, mRNA; actives raise or lower the signal. An outline of the steps:
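Measures mRNA induction of a SOX1-associated reporter in HepG2 after 24 h dosing. Fluorescently labelled RT-PCR fragments are separated by capillary electrophoresis, and gain or loss relative to DMSO control is fitted.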

Assay [6] has as its target Transcription factor Sp1 (Homo sapiens) (UniProt P08047). The experiment in a line: ATG_Sp1_CIS: Attagene CIS-FACTORIAL HepG2 Assay for human Specificity Protein 1 (Sp1) (AID 2282961). The conditions noted are these: HepG2 Sp1 cis-reporter transcription, actives raise or lower the signal. The procedure, abridged:
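Cells: HepG2, transiently transfected with cis-regulated multiplexed reporters. Exposure: 24 h. Detection: reporter transcripts amplified, fluorescently labeled, restriction-digested and sized by capillary electrophoresis. Analysis: bidirectional fit relative to DMSO.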

Assay [7] is described as follows: ATG_SREBP_CIS: Attagene CIS-FACTORIAL HepG2 Assay for human Sterol Regulatory Element Binding (SREBP) (AID 2282962). The conditions noted are these: HepG2 Attagene cis-factorial SREBP reporter, mRNA; actives raise or lower the signal. An outline of the steps:
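mRNA induction of transfected cis-promoter reporters in HepG2 cells, 24 h post-dose. Detection: RT-PCR with 6-FAM-labelled products, HpaI digest, capillary electrophoresis. DMSO served as negative control and baseline.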

For assay [8], the target named is Signal transducer and activator of transcription 3 (Homo sapiens) (UniProt P40763). The experiment in a line: ATG_STAT3_CIS: Attagene CIS-FACTORIAL HepG2 Assay for human Signal Transducer and Activator of Transcription 3 (STAT3) (AID 2282963). Conditions: HepG2, Attagene cis-factorial STAT3 reporter transcription; actives raise or lower the signal. The procedure, abridged:
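Endogenous STAT3-responsive cis-element activity was read in transiently transfected HepG2 cells after 24 h treatment. Reporter transcripts were quantified via RT-PCR and capillary electrophoresis, with DMSO as negative control and bidirectional curve fitting.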

The nature of assay [9]: ATG_TA_CIS: Attagene CIS-FACTORIAL HepG2 Assay for human TA Basal Promoter (AID 2282964). Conditions: HepG2 Attagene CIS-factorial TA basal promoter reporter; actives raise or lower the signal. The procedure, abridged:
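Steps: transfect HepG2 with MRTUs; dose 24 h; isolate RNA, DNase-treat, reverse-transcribe; PCR and FAM-label reporter cDNA; digest with HpaI 2h at 37 C; run capillary electrophoresis. Activity fitted both directions against DMSO.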

The nature of assay [10]: ATG_TCF_b_cat_CIS: Attagene CIS-FACTORIAL HepG2 Assay for human T-Cell-Factor with beta-catenin (TCF/b-cat) (AID 2282965). Conditions: HepG2 TCF/beta-catenin cis-reporter transcription, actives raise or lower the signal. An outline of the steps: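 Endogenous TCF/LEF activity read as reporter transcript level via RT-PCR and capillary electrophoresis fluorescence in transfected HepG2, 24 h exposure; gain or loss of signal fitted against DMSO controls.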

A short description of assay [11]: ATG_TAL_CIS: Attagene CIS-FACTORIAL HepG2 Assay for human TAL Basal Promoter (AID 2282966).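 Also: background control endpoint measuring basal TAL promoter reporter mRNA not a specific factor.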 Conditions: HepG2 Attagene cis-factorial TAL promoter reporter; actives raise or lower the signal. The procedure, abridged: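 HepG2 cells were transiently transfected with promoter-driven multiplexed reporter units and dosed for 24 h. Reporter mRNA was measured by RT-PCR with capillary electrophoresis fluorescence; bidirectional fits used DMSO as baseline, serving as a background control.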

The nature of assay [12]: ATG_TGFb_CIS: Attagene CIS-FACTORIAL HepG2 Assay for human Transforming Growth Factor (TGF) (AID 2282967). The conditions noted are these: HepG2 Attagene CIS TGFb reporter, mRNA transcription; actives raise or lower the signal. The procedure, abridged: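 Cells were dosed for 24 hours, after which total RNA was reverse-transcribed and reporter sequences amplified, labeled and sized by capillary electrophoresis. Activity was fitted in both directions against DMSO.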

The target in assay [13] is Nuclear receptor subfamily 1 group I member 3 (Homo sapiens) (UniProt Q14994). The experiment in a line: ATG_CAR_TRANS: Attagene TRANS-FACTORIAL HepG2 Assay for human Constitutive Androstane Receptor (CAR) (AID 2282969; active = hit-call score of the fitted dose curve at least 0.9, where 1 is the maximum;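 also: activators raise reporter mRNA above DMSO so AC50 marks induction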). The conditions noted are these: HepG2 Attagene TRANS-FACTORIAL CAR reporter. The procedure, abridged:
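Readout is reporter mRNA induction, quantified by fluorescent primer extension and capillary electrophoresis after RT-PCR. Cells were HepG2 transiently carrying chimeric NR-Gal4 constructs with GAL4-UAS reporters, treated for 24 h; activity scored upward from DMSO.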

For assay [14], the target named is Estrogen receptor (Homo sapiens) (UniProt P03372). The assay can be described thus: ATG_ERa_TRANS: Attagene TRANS-FACTORIAL HepG2 Assay for human Estrogen Receptor alpha (ERa) (AID 2282970; active = hit-call score of the fitted dose curve at least 0.9, where 1 is the maximum). The conditions noted are these: HepG2 Attagene TRANS ERa GAL4 reporter, mRNA. The procedure, abridged:
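HepG2 cells transiently transfected with multiplexed GAL4-UAS reporter units; ERa activity read via exogenous chimeric NR-Gal4 protein. After 24 hour compound exposure, reporter mRNA measured by RT-PCR with 6-FAM labelling and capillary electrophoresis; gain-of-signal fitted relative to DMSO.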

Assay [15] can be described thus: ATG_GAL4_TRANS: Attagene TRANS-FACTORIAL HepG2 Assay for GAL4 (Internal Marker) (AID 2282976; active = hit-call score of the fitted dose curve at least 0.9, where 1 is the maximum). The conditions noted are these: HepG2 Attagene TRANS GAL4 internal marker reporter. An outline of the steps:
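HepG2 cells transiently transfected with multiplexed GAL4-UAS reporter constructs were dosed for 24 h. Reporter mRNA was measured by RT-PCR, 6-FAM primer extension, HpaI digestion and capillary electrophoresis, and gain of signal was fitted relative to DMSO.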

Assay [16] can be described thus: ATG_VDRE_CIS: Attagene CIS-FACTORIAL HepG2 Assay for human Vitamin D Receptor Element (VDRE) (AID 2282968). The conditions noted are these: HepG2 VDRE cis-reporter transcription, actives raise or lower the signal. The procedure, abridged: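 Reporter mRNA induction, quantified by capillary electrophoresis of fluorescently labelled RT-PCR products, was read 24 h after dosing HepG2 cells carrying transiently transfected cis-regulated reporter units; gain or loss relative to DMSO.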

The target of assay [17] is X-box-binding protein 1 (Homo sapiens) (UniProt P17861). The assay can be described thus: ATG_Xbp1_CIS: Attagene CIS-FACTORIAL HepG2 Assay for human X-box Binding Protein 1 (XBP1) (AID 2282972). Conditions: HepG2 XBP1 cis-element reporter, Attagene multiplex; actives raise or lower the signal. The procedure, abridged: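 Fluorescence-labelled cDNA fragments from reporter transcripts, separated by capillary electrophoresis, give the signal. Source: HepG2 cells transfected with promoter-driven reporter units, harvested 24 h post-dose. DMSO served as reference for bidirectional curve fitting.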
X-box-binding protein 1 (Homo sapiens), sequence (P17861 whole entry, looked up, the tested form may be a part): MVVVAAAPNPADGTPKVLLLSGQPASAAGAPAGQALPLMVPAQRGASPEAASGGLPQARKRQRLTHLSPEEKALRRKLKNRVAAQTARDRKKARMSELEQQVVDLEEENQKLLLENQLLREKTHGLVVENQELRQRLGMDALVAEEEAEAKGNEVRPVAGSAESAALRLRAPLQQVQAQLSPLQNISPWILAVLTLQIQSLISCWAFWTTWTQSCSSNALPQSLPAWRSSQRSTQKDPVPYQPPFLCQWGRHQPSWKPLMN

Assay [18] in a line: ATG_M_19_TRANS: Attagene TRANS-FACTORIAL HepG2 Assay for M19 Transcription Factor (Internal Marker) (AID 2282974; active = hit-call score of the fitted dose curve at least 0.9, where 1 is the maximum). The conditions noted are these: HepG2 Attagene TRANS-FACTORIAL M19 internal marker reporter. The procedure, abridged:
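Reporter mRNA induction was measured in transfected HepG2 cells 24 h after dosing. Endpoint fitted upward relative to DMSO and serves as a background control within the multiplexed TRANS panel.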

The target of assay [19] is Estrogen-related receptor gamma (Homo sapiens) (UniProt P62508). The experiment in a line: ATG_ERRg_TRANS: Attagene TRANS-FACTORIAL HepG2 Assay for human Estrogen-Related Receptor gamma (ERRg) (AID 2282977; active = hit-call score of the fitted dose curve at least 0.9, where 1 is the maximum;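 also: hits increase reporter signal over DMSO so potencies reflect activators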). The conditions noted are these: HepG2 Attagene TRANS reporter, ERRg transactivation. An outline of the steps: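 Transfect HepG2 with multiple GAL4-UAS reporter transcription units; dose chemicals 24 h; isolate RNA, reverse-transcribe with oligo(dT), PCR-amplify, label with 6-FAM, digest with HpaI; size fragments by capillary electrophoresis. DMSO serves as negative control.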
Estrogen-related receptor gamma (Homo sapiens), sequence (P62508 whole entry, looked up, the tested form may be a part): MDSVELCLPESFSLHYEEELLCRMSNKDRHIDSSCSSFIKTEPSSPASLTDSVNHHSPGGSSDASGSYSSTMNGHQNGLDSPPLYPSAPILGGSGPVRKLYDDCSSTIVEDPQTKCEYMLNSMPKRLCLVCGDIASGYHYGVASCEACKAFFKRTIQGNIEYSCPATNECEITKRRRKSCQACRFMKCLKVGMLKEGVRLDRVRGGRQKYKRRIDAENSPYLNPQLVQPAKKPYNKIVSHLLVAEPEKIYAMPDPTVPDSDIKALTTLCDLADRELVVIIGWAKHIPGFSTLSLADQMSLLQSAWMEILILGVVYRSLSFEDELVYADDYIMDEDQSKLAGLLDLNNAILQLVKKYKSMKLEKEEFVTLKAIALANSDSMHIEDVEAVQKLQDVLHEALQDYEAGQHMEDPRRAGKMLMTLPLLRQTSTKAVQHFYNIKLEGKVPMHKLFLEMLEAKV

Signal transducer and activator of transcription 3 (Homo sapiens), sequence (P40763 whole entry, looked up): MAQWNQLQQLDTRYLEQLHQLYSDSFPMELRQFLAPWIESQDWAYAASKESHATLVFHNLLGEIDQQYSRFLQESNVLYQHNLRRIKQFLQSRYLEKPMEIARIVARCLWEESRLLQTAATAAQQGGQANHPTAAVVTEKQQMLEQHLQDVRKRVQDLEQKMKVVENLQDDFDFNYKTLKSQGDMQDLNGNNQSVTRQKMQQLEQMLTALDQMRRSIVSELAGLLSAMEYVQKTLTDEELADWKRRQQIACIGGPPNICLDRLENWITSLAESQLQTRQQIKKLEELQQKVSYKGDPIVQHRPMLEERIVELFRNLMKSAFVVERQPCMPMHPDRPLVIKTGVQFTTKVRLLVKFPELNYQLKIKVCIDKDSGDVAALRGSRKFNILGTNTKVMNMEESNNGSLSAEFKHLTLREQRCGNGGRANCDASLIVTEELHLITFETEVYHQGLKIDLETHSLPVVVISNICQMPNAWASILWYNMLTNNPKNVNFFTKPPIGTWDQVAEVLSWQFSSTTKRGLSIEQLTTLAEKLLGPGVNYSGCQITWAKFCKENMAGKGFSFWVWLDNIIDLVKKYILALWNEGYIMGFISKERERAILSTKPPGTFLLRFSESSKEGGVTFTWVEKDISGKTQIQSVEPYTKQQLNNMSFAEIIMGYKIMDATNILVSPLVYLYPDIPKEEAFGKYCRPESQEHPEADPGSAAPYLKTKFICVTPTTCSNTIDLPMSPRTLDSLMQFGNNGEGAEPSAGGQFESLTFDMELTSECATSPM
Transcription factor Sp1 (Homo sapiens), sequence (P08047 whole entry, looked up): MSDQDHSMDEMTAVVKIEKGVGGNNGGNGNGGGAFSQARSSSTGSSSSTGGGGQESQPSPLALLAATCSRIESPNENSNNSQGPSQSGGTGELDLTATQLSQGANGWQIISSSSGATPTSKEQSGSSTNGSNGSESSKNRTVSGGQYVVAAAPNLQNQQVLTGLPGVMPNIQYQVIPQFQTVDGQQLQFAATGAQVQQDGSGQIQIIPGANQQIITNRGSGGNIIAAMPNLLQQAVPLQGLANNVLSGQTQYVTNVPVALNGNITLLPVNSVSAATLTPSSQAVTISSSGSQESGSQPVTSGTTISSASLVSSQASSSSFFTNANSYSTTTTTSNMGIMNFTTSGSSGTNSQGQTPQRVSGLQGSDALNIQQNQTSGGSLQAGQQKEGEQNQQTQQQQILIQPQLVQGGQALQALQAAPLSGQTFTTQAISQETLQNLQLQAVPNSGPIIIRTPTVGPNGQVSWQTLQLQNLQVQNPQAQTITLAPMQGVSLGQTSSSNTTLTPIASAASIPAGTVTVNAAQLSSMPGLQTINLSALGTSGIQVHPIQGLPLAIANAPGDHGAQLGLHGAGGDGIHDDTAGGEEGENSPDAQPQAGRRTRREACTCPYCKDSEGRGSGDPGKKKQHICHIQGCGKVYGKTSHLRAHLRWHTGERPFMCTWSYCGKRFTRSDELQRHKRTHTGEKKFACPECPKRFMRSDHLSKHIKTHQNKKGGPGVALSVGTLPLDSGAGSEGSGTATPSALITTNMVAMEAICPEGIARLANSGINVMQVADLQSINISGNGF
Nuclear receptor subfamily 1 group I member 3 (Homo sapiens), sequence (Q14994 whole entry, looked up, the tested form may be a part): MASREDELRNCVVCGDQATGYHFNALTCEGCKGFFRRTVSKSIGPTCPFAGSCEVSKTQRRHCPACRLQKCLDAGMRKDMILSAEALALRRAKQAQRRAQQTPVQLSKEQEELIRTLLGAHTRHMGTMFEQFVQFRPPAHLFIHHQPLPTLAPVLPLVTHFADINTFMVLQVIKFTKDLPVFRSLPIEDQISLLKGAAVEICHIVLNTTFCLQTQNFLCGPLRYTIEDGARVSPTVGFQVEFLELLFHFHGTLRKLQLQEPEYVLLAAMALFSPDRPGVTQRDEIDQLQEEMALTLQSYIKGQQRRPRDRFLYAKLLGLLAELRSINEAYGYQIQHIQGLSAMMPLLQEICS
Estrogen receptor (Homo sapiens), sequence (P03372 whole entry, looked up, the tested form may be a part): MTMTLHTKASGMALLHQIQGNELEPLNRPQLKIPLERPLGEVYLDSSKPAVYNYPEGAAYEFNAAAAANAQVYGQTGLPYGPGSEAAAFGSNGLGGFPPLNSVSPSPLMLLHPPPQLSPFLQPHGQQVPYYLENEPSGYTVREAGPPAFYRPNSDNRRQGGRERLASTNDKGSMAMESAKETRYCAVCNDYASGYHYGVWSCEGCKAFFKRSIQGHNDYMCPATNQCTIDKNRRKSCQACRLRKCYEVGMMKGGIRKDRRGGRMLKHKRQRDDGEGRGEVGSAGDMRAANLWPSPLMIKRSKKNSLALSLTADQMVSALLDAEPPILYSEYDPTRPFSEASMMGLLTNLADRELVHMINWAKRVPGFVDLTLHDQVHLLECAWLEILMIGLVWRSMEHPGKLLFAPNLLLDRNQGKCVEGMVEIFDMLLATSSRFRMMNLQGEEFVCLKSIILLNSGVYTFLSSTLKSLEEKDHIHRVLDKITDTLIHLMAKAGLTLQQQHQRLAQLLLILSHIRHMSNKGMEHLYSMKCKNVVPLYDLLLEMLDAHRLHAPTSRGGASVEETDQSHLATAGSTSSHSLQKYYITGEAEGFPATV

With `O=C(O)c1ccccc1C(=O)OCc1ccccc1`, the outcome in assay [1], in [2], in assay [3], in assay [4], in assay [5] and in assay [6] was inactive. Also, the molecule was called inactive in assay [7], in assay [8], in [9], in assay [10], in [11] and in [12]. Further, the call in assay [13], in assay [14] and in [15] was inactive.

For `Cc1ccc(C(C)C)cc1`, the molecule was classed as inactive in [1], in assay [2], in assay [3], in assay [4], in assay [5] and in assay [6]. The outcome in assay [7], in [8], in assay [9], in [10], in assay [11] and in assay [12] was inactive. The outcome in assay [16] and in [17] was inactive.

By AC50 is commonly meant the concentration at which the activity in the assay is half-maximal. `O=C1CCC(C2CCCCC2)CC1`: the AC50 in assay [1] was 156 µM (active); in assay [2] it was 10.4 µM (active) [middle of 4 runs]; in [6] it was 171 µM (active); in assay [16], 86.8 µM (active). In addition, the result in assay [1], in assay [3], in [4], in assay [5], in [6] and in assay [7] was inactive. In addition, the molecule was classed as inactive in assay [8], in assay [9], in [10], in [11], in assay [12] and in assay [16]. Moreover, the outcome in assay [13], in assay [18], in assay [15] and in [19] was inactive.

Regarding `Clc1cc(Cl)c2c(c1)N=C1CCCCCN1C2`, the call in [1], in [3], in assay [4], in [5], in assay [6] and in assay [7] was inactive. Moreover, the call in assay [8], in assay [9], in [11], in assay [12], in assay [16] and in assay [13] was inactive. In addition, the outcome in assay [14] and in [19] was inactive. In addition, the AC50 in assay [2] is 13.2 µM (active); in assay [10] it was 83.4 µM (active).

Regarding `CCCCOC(=O)c1ccc(O)cc1`, the half-maximal activity concentration (AC50) in assay [1] was 81.5 µM (active); in [2], 27 µM (active) and 24.1 µM (active); in assay [3] it was 63.3 µM (active) and 65.9 µM (active) and 24.9 µM (active); in assay [4] it was 65 µM (active); in assay [5] it was 100 µM (active); in [7], 19.8 µM (active). The half-maximal activity concentration (AC50) in assay [9] was 79 µM (active); in [16], 72.4 µM (active) and 51.8 µM (active). Besides, the result in assay [1], in [2], in assay [3], in assay [4], in assay [5] and in assay [6] was inactive. Moreover, the result in assay [7], in assay [8], in [9], in assay [11], in [12] and in assay [16] was inactive. The call in [18] and in assay [15] was inactive.

Regarding `CN(C)C(=O)C1(N2CCCCC2)CCN(CC[C@@]2(c3ccc(Cl)c(Cl)c3)CN(C(=O)c3ccccc3)CCO2)CC1`, the molecule was called inactive in [1], in assay [3], in assay [4], in assay [5], in [6] and in assay [8]. The outcome in assay [9], in [11], in assay [12], in assay [16], in assay [14] and in [17] was inactive. The molecule was called inactive in assay [19]. Further, the AC50 is 0.17 µM (active) in [2], 0.436 µM (active) in assay [7] and 0.98 µM (active) in assay [10].
